# JMJD2E inh: JMJD2E (human) inhibition | JMJD2E catalytic domain, FDH-coupled NADH fluorescence (FDH is formaldehyde dehydrogenase) | B2RXH2 | AID 2147 | Potency, µM (doses to about 57.1 µM), without a hit: top-dose activity change, negative = inhibition, most hits filed as inhibitors | actives 1.6% (n = 230,000); active = well fitted inhibition curve with a large enough effect, not every such curve was filed as active; inconclusive = small, poorly fitted or top-dose-only effect, or another doubt; inactive = no such curve, though single readings can be large or run the other way;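 also: 0% = wells with enzyme and -100% = buffer wells without enzyme; nearly all actives have a fitted effect of over 50% in size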
# Target sequence (B2RXH2 1-337 limits assumed): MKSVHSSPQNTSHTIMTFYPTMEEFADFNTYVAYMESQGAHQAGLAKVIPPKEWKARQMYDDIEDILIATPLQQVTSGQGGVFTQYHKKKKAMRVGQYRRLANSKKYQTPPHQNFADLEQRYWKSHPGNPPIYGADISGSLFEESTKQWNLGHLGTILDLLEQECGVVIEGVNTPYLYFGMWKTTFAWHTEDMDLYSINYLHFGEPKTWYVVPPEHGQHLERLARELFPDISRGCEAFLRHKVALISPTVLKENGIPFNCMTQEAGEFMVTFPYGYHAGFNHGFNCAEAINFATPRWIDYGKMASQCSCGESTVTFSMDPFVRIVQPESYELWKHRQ
# PKM2 act: PKM2 (human) enzyme activation | Potency, µM (top dose mostly 57.5 µM), for inactives: at the top dose activation, usual class: activators | purified PKM2, Kinase-Glo ATP luminescence, activation; response scale: 0% is enzyme alone, no compound | actives 0.34% (n = 260,000) | P14618 | AID 1631; also: nearly all actives have a fitted effect of over 55% in size
#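 hPK-M2, >95% pure; 0.1 mM ADP / 0.5 mM PEP final; imidazole pH7.2 buffer w/ 7 mM MgCl2, 50 mM KCl; 1 h RT; Kinase-Glo lum. Intermediate enzyme activity for dual inhibitor/activator qHTS.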
# APE1 inh: APE1 (human) endonuclease inhibition; P27695; recombinant APE1, TAMRA/BHQ-2 abasic DNA cleavage fluorescence; Potency, µM (highest dose often 65.8 µM), for the others: at the highest dose activity change, negative = inhibition, usual class: inhibitors; actives 0.35% (n = 350,000); AID 2517;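 also: plate controls were vehicle for no effect and reference inhibitor for full effect; nearly all actives have a fitted effect of over 55% in size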
# Target sequence (P27695 whole entry, looked up): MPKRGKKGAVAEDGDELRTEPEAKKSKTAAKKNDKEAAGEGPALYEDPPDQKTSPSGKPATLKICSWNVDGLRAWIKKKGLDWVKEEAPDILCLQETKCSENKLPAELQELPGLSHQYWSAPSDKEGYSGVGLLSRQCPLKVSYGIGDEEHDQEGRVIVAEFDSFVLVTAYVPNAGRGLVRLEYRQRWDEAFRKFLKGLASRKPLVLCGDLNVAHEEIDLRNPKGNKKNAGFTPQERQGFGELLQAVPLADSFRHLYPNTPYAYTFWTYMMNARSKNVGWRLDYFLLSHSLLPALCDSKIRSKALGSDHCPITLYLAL
#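 Endonuclease cleavage of a quenched abasic-site DNA duplex (50 nM) by APE1 (0.75 nM) was tracked by TAMRA dequenching. Compounds were preincubated with enzyme 15 min at room temperature; data normalized to buffer-only and DMSO wells plus NSC13755 control.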
# RECQ1 inh: blocks DNA unwinding by human RECQ1 | actives 0.54% (n = 240,000) | RECQ1 DNA unwinding, red fluorescence kinetic read | P46063 | Potency, µM (top dose mostly 57.3 µM), for the others: top-dose activity, negative = inhibition, most hits filed as inhibitors;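 also: plate controls were vehicle for no effect and no enzyme for full effect; nearly all actives have a fitted effect of over 30% in size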
#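 RECQ1T1 50 nM; forked duplex (20 bp + 30-nt ss tails) 200 nM, ATP 2 mM final; pH 8.0, 2 mM MgCl2, 2.5 ug/ml poly(dI-dC); 15 min compound preincubation; discontinuous kinetic read over 2 h at RT.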
# BLM helicase inh: inhibitors of human Bloom syndrome helicase BLM; P54132; recombinant BLM DNA unwinding, fluorescence dequenching; Potency, µM (doses to about 56.1 µM), inactives show at the top dose activity change, negative = inhibition, usual class: inhibitors; actives 0.2% (n = 350,000);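 also: plate controls were vehicle for no effect and no enzyme for full effect; nearly all actives have a fitted effect of over 35% in size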
# * = called active by the depositor; i = inactive; ? = inconclusive; · = no result given; ! = not confirmed by another sample; [ ] = dose if it differs, or a comment. Many of the other results were omitted from the sample, so hits are more common in it than they were. Unless noted, calls follow the shape of the dose curve; as a rule, active = well fitted curve in the direction sought with a large enough effect; inconclusive = small, poorly fitted or top-dose-only effect, or another doubt; inactive = no such curve, though single readings can be large; an effect the other way counts as inactive or inconclusive. Unless noted, % is scaled to controls: 0 for no effect and ±100 for the full control effect; potency is read from the fitted curve at half-maximal effect.
SMILES,JMJD2E inh,PKM2 act,APE1 inh,RECQ1 inh,BLM helicase inh
CC(=O)OCC1OC(Oc2cc(OC(C)=O)c3c(=O)cc(-c4ccc(OC(C)=O)c(OC(C)=O)c4)oc3c2)C(OC(C)=O)C(OC(C)=O)C1OC(C)=O (stereo not drawn),?,·,-4%,-27%,-13%
CN1CCS/C1=C\C=C1/SC(=S)N(CC(=O)O)C1=O,-7%,-10%,-1%,1%,-1%
CC[n+]1ccc2cc(OC)c(OC)cc2c1Cc1ccc(OC)c(OC)c1,25µM*,1%,20%,i,-15%
C=CCN1c2ccccc2[C@]23C[C@@H](C(=O)OC)N(C(=O)COCc4ccccc4)C2=NC(C(=O)OC)=C(C(=O)OC)[C@H]13,2%[11.4 µM],2%[11.5 µM],1%[12.4 µM],-9%[11.5 µM],-5%[12.4 µM]
O=C(Nc1ccc2oc(-c3ccccc3F)nc2c1)c1ccc([N+](=O)[O-])o1,·,·,2.7µM*,·,-16%
CC1=NN(c2ccc(Cl)cc2)C(=O)C1,-24%,1%,-4%,i,-2%
CC(C)CCNC(=O)c1cccc(Nc2nc3ccccc3n3nnnc23)c1,·,·,·,·,2%
Cc1nc2ccccc2c(=O)[nH]1,-2%,-6%,0%,-14%,-2%
CC(C)(C)c1ccc(OCC2CO2)cc1 (stereo not drawn),·,·,4%,-1%,·
c1ccc(Nc2cc(-c3ccoc3)ncn2)cc1,·,·,-8%,-4%,-10%
O=C(N/N=C/c1sc2ccccc2c1O)c1cccc2ccccc12,25µM*,-7%,?,-9%,-6%
COc1ccccc1C1=Nn2c(nnc2-c2cccc(OC)c2OC)SC1,·,·,14%,7%,2%
Cc1cc(C)cc(N2C(=O)CC(Sc3ncn[nH]3)C2=O)c1 (stereo not drawn),1.3µM*,1%,20%,-10%,-5%
Cc1ccc(CNc2ccc(N3CCNCC3)cc2)cc1,·,·,16%,·,·
CN(C)CCCn1cc(C2=C(c3c[nH]c4ccccc34)C(=O)NC2=O)c2ccccc21,-16%,·,-10%,28µM*!,-14%
Cc1ccc(C(=O)N/N=C/c2cccc(OC(=O)/C=C/c3ccco3)c2)cn1,-18%,13%,14µM*,?,-28%
Oc1ccccc1/C=N/Nc1nccnc1Cl,25µM*,-29%,-3%,-14%,-5%
CCOC(=O)c1c(-c2ccc(F)cc2)csc1NC(=O)CCN1CCOCC1,25µM*,-5%,16%,-1%,-2%
O=C1/C(=C\c2ccco2)SC(=S)N1C1CCCCC1,·,2%,1%,·,-6%
[O-]c1c[n+](-c2ccc(-[n+]3cc([O-])on3)cc2)no1,25µM*,5%,15%,i,-19%
Cc1cc(C)c2[nH]c(=O)c(CN(Cc3ccco3)C(=O)c3cccs3)cc2c1,?,14%,-8%,-7%,0%
CC(C)(C)c1ccc(C(=O)Cn2nc(C(=O)O)c3ccccc3c2=O)cc1,13%,3%,?,-8%,-1%
CC(C)(C)OC=O,·,·,1%,-1%,·
Cc1ccc(-n2nnnc2SCn2nnc3ccccc3c2=O)c(C)c1,0%,16µM*,3%,10%,1%
O=C(c1ccco1)N1CCN(C(=O)c2cc(-c3ccccn3)nc3ccccc23)CC1,-1%,20µM*,1%,-3%,-1%
SMILES,JMJD2E inh,PKM2 act,APE1 inh,RECQ1 inh,BLM helicase inh
CCNS(=O)(=O)c1ccc(NC(=O)c2ccc(Cn3cc([N+](=O)[O-])cn3)o2)cc1,5%,18µM*,-15%,-2%,6%
Cc1ccc(Nc2nc3ccccc3s2)c(C)c1,-6%,0%,?,i,-7%
CC[n+]1c(/C=C/Nc2ccccc2)sc2ccccc21,-3%,-13%,-7%,9%,-1%
O=C(O)CCS(=O)(=O)c1cccc2cccnc12,-1%,-3%,1%,-13%,-3%
COc1cc2cc(C)c(SCC(=O)N3CCN(C(=O)c4ccco4)CC3)nc2cc1OC,-8%,18µM*,1%,-2%,-4%
Cc1ccc(S(=O)(=O)/C=C\C#N)cc1,-27%,·,0%,-2%,-2%
CC[C@H](C)[C@H](NC(=O)CNC(=O)[C@@H](NC(=O)[C@@H](NC(=O)[C@H](Cc1ccc(O)cc1)NC(=O)[C@H](CC(C)C)NC(=O)[C@H](C)NC(=O)[C@H](CCC(N)=O)NC(=O)CNC(=O)[C@@H]1CCCN1C(=O)CNC(=O)[C@H](Cc1ccccc1)NC(=O)[C@H](Cc1cnc[nH]1)NC(=O)[C@@H](NC(=O)CNC(=O)[C@H](CCCNC(=N)N)NC(=O)[C@H](CCCNC(=N)N)NC(=O)[C@@H](NC(=O)[C@H](CC(N)=O)NC(=O)[C@@H](N)CS)[C@@H](C)O)[C@@H](C)CC)[C@@H](C)O)[C@@H](C)O)C(=O)O,·,·,-2%,15%,5%
CCOc1ccc(/C=C2/SC(=S)N(CCC(=O)Nc3ccc(C(=O)O)cc3)C2=O)cc1,·,2%,7.5µM*,·,-27%
CC(C)c1nc2sc3c(SCC(=O)NCc4ccco4)ncnc3c2c2c1CCC2,2%,35µM*,-1%,-13%,4%
Cc1cc(C(=O)N/N=C/c2cc(Br)cc([N+](=O)[O-])c2O)c2ccccc2n1,6.3µM*,0%,-3%,-5%,4%
CSc1ccc(CCNC(=O)c2ccc3c(c2)nc2n3CCCCC2)cc1,·,·,·,·,2%
Oc1ccc(-c2nc3ccc4ccccc4c3c3c2CCC3)cc1O,25µM*,?,0%,-2%,-6%
O=C(O)C1C2C=CC(O2)C1C(=O)Nc1ccc(S(=O)(=O)Nc2ccccc2)cc1 (stereo not drawn),-2%,28µM*,-6%,2%,0%
O=C(/C=C\NCC(=O)c1ccccc1)c1ccc(F)cc1,-8%,0%,0%,i,-7%
CCOc1cc(/C=C2/C(=O)N(c3ccccc3)N=C2C)ccc1OC(=O)c1ccco1,?,8%,-9%,-1%,-4%
O=C(NCCc1ccc(F)cc1)C1CCCO1 (stereo not drawn),·,0%,150µM*,·,-29%
Cc1ccc(Cl)cc1NC(=O)c1cc2ccccc2cc1O,22µM*,18%,11%,i,-16%
O=C1C[C@H](c2ccccc2Cl)N1S(=O)(=O)c1ccccc1[N+](=O)[O-],·,·,-2%,i,1%
Cn1c2ccccc2c2cnn(CC(=O)Nc3ccccc3F)c(=O)c21,·,·,·,·,1%
